Reference: PubChem BioAssay AID463173 (ICCB-Longwood Screening Facility, Harvard Medical School, 2010)
In all, about 52,000 compounds went through this assay and about 4,300 (8.3%) were called active. Only a selection was taken, and actives are over-represented in it overall. A number with no mark means an inactive call. Cut-off read from the data, not from the text of the source: active = survival mostly below about 52% (no sharp cut-off); inactive = mostly above about 56%.

The compounds below were run on DeltatarO mutant (assay: S. aureus survival, RN4220 and DeltatarO strains – OD600, teichoic acid synthesis inhibitors, primary screen (AID 463173)). Conditions: S. aureus RN4220 wild type/DeltatarO growth, OD600, 18 h, hits give low values, screened at 18.75 µg/mL (by protocol).

SMILES | survival
Cc1ccc(NS(=O)(=O)c2ccc3c(c2)NC(=O)C(C)C(=O)N3)cc1F (stereo not given) | 69%
CCc1nc2ccccc2n1CCCCOc1cccc(C)c1 | -2% (active)
CCCCN(C)CCNC(=O)c1ccc2c(=O)n(CCc3ccccc3)c(=O)[nH]c2c1 | 77%
CCc1ccc2occ(CC(=O)Nc3c(C(=O)Nc4ccc(OC)cc4)oc4ccccc34)c2c1 | 84%
CCOC(=O)N1CCN(C(=O)c2ccc3c(c2)N(Cc2cccc(Cl)c2)C(=O)c2ccccc2S3=O)CC1 (stereo not given) | 102%
CCOc1ccc(CNCc2c(C(=O)O)c(C)n(Cc3ccc(F)cc3Cl)c2C)cc1 | 118%
O=C(/C=C/c1ccco1)NC(=S)NC1CCCCC1 | 115%
COC(=O)c1ccccc1NC(=O)c1cc2ccccn2n1 | 73%
CCOc1ccccc1CNC(=O)c1ccc2c(c1)nc1n2CCCCC1 | 87%
COCCN(Cc1cc2cc3c(cc2nc1Cl)OCO3)C(=O)Nc1ccccc1OC | 92%
Cc1c(Cl)cccc1-n1ncc(C(=O)Nc2ccc3c(c2)OCCO3)c1C1CCN(C(=O)OC(C)(C)C)CC1 | 102%
O=C(c1cccc(F)c1)N1CCC(c2c[nH]c3ccccc23)(c2c[nH]c3ccccc23)CC1 | 86%
CCC(C(=O)Nc1cc(OC)ccc1OC)n1nc(-c2ccccc2)c2c(c1=O)CCCC2 (stereo not given) | 35% (active)
CCc1cccc(C)c1NC(=O)c1cc(S(=O)(=O)N2CCC3(CC2)OCCO3)ccc1F | 116%
Cc1sc(-n2cccc2)c(C(C)NC(=O)Nc2cccc(C(F)(F)F)c2)c1C (stereo not given) | 23% (active)
NC(=O)c1ccccc1NC(=O)CN1c2ccccc2S(=O)(=O)c2ccccc21 | 92%
Cc1cccc(NS(=O)(=O)c2nnc(NC(=O)C3CCCCC3)s2)c1 | 34% (active)
Cc1cccc(NC(=O)c2oc3ccccc3c2NC(=O)c2cc(=O)c3ccc(C)cc3o2)c1 | 28% (active)
CNCC(=O)NC(c1ccccc1)c1ccccc1 | 97%
COc1ccc(CNC(=O)C(OC(=O)c2ccc(Cl)nc2)c2ccccn2)cc1 (stereo not given) | 104%
N#CC1=C(N)OC2=C(C(=O)CCC2)C12C(=O)Nc1ccc(F)cc12 (stereo not given) | 93%
CCCCN(CC)C(=O)CCn1c(=O)c2cccn2c2cccnc21 | 70%
CCn1c(C)c(C2N3CC4(C)CN2CC(C)(C3)C4=O)c2ccccc21 (stereo not given) | 92%

SMILES | survival
Cc1cc(NC(=O)c2ccc(F)cc2)ccc1-c1cc2ccccc2oc1=O | 75%
CCCCc1nn2c(=O)cc(COC(=O)c3ccccc3NC(=O)C3CCCCC3)nc2s1 | 71%
CCc1ccc(-c2nc(CSCC(=O)N3CCN(c4ccc(F)cc4)CC3)c(C)o2)cc1 | 73%
COCCNc1oc(-c2ccccc2)nc1S(=O)(=O)c1ccc(Br)cc1 | 79%
CCOc1cc(C(=O)Nc2ccc(-c3nc4cc(C)ccc4o3)cc2)cc(OCC)c1OCC | 27% (active)
COC(=O)c1ccccc1NC(=O)c1cc2cc(C)ccc2n1C | 99%
COc1ccc(OC)c(NC(=O)c2cc3c(s2)-c2ccccc2SC3)c1 | 65%
Cc1ccc(NC(=O)C(Cc2ccccc2)n2cccc2)cc1C (stereo not given) | 28% (active)
Cc1ccc(SCC(=O)Nc2cccc(-c3nc4cc(Cl)ccc4o3)c2C)cc1 | 60%
CCc1ccc(S(=O)(=O)c2nnn3c2nc(N(C)Cc2ccccc2)c2cc(Cl)ccc23)cc1 | 82%
Cc1sc2nc(CN(C(=O)c3cccs3)C3CCCC3)[nH]c(=O)c2c1C | 80%
CCOC(=O)c1cc2c(ccn2-c2ccc(F)cc2)n1CC(=O)c1ccc2c(c1)OCCO2 | 100%
Cc1ccc(C2=CC(c3ccc(Cl)cc3)n3nc(-c4ccc(C)cc4)nc3N2)cc1 (stereo not given) | 44%
COc1ccc(C)cc1NS(=O)(=O)c1ccc2c(c1)[C@H]1C=CC[C@H]1[C@@H](c1cccc(Cl)c1)N2 | 57%
CCS(=O)(=O)c1ncc(Cl)c(C(=O)Nc2ccccc2)n1 | 52%
Cc1cn2c(=O)cc(COC(=O)c3cccc(NC(=O)COc4ccccc4C)c3)nc2s1 | 85%
Cc1ccc(-c2cnc(NCc3c(F)cccc3Cl)n2C)cc1 | -4% (active)
CCSc1nc2c([nH]c3ccccc32)c(=O)n1-c1ccc(F)cc1 | 87%
CCOc1ccc(-c2nonc2NC(=O)c2oc3ccc(Cl)cc3c2C)cc1 | 64%
Cc1ccc(C2=CC(c3ccccc3F)n3c(nc4ccccc43)N2)cc1C (stereo not given) | 70%
CN(C)c1ccc(CNC(=O)CCCN2C(=O)CCn3nc(-c4cn(C)c5ccccc45)cc32)cc1 | 17% (active)
Cn1c(SCC(=O)N2CCOCC2)ncc(C(=O)Nc2ccc(F)cc2)c1=O | 87%
